# Measured values reported in PMC12864922, “TDP-43 directly inhibits mRNA accumulation in neurites through modulation of mRNA stability”.
# The full ranking holds about 9,900 sequences; the median of “r (bound/input frequency ratio)” is about 0.7, and the highest 2% start at about 6.5. This excerpt belongs to a sample that is enriched for the highest values.
# B1: ENSMUSG00000031028.686|Tub (ssRNA)
# RNA: GGGAGUUCUACAGUCCGACGAUCGCUUCGAUAUCCGCAUGCUAUAUUUUUGUUCAAAAUUAUCUGGAGUUUUAGACAAACUUGCAAAACUGUGCUUUUAUUAAGUGACUUUUUGAAUAAACUUUUUGGUAUUCUGAAGCAAAUGUAUUUAUUUAUUGGUAUGUGCAAUGACAAACUUGGUAUUUUCCCAUAAUGACAUUAUGUAUGUUGUAGAAUUUAGUGUUUGUCUAAGUACAGACAUGUAUCAACACAUUAAACUUGAACUGUUUGACGGCUGUGUCCUUGGUUUUCAUAGAGAAGAGAACUCUUGCGGUCGCACUAGUGUGGAAUUCUCGGGUGUCAAGG
# B2: ENSMUSG00000029636.181|Wasf3 (ssRNA)
# RNA: GGGAGUUCUACAGUCCGACGAUCGCUUCGAUAUCCGCAUGCUACACAGCUCUCUUCUCUCCUGUUGUCGGCACAUUUUCAAUUUUAAAAAGUACCUCACAAGAUAAACUUGAUUCAGCCAGUUGCCCGGGCAGAGACCUGACUUCCCCUCUCCUGCCCUGAUCCUUUUUACCAAAUGGCGAUUCCAUAGUCCUGGCUGAGGCAGGGGCUCAAAGUCCAGUGUCUGCUUUGCAAUUCUGGAAGGACAGCUGCUUAUUUAAAUAAGUCUGUGAUAUCCGCAGGCUUGGGUUACAGGGAGGACCUUCUCUUGCGGUCGCACUAGUGUGGAAUUCUCGGGUGUCAAGG
# B3: ENSMUSG00000029028.53|Lrrc47|5:9;12:16;18:22;45:49;64:68;70:74;86:90;93:97;118:122;134:139;141:145;147:151;163:168;170:174;191:195;197:201;208:212;214:218;235:2 … (ssRNA)
# RNA: GGGAGUUCUACAGUCCGACGAUCGCUUCGAUAUCCGCAUGCUAUGUCACACAAGCAUACGCACACCUGUAGAUCUUUGUAGGUGUAGCAUACCUGUAGGUAUCUGGCACACGCAUACCUGUAGAUGUCACACAAGCACACGAUAUGCUGUAGGUAUCUGGCACACCUGUAGGUGUCACACACGCACACGCACACCUGUGGGUGUCACACACGCACACCUGUAGGUGUCUGUAGCACACGCAUACCUGCAGCACACGCACACCUGUAGAUCUCUAUAGCACACGCACACCUGUAGGGGUCUGUGCUCUUGCGGUCGCACUAGUGUGGAAUUCUCGGGUGUCAAGG
# B4: ENSMUSG00000028439.165|Fam219a (ssRNA)
# RNA: GGGAGUUCUACAGUCCGACGAUCGCUUCGAUAUCCGCAUGCUAAGCUUAAGGAAAUACAGUGAGCCAAGUGGCUGUAUGAUAUGGUAUGGUAUGGUAUGGUAUGGUAUGGUAUGGUAUGCACAUGUGUGUGCAUGUGUGUGUGCCUGUGUGUGUGCGUGUGCGUGUGUGUAUGUGUGUGCGUGUGUGUGUGUGUGUGUUGUACCCGAGUGUGUGUUGAGCCUAUCUGUCCAGGGAACCAGAUUGGUGUCCGAGAUGAGGAAAUGGCUGUGGCCUGGGAAAUCAGUGAGAGGCCGCUUGGGAAUCUCUUGCGGUCGCACUAGUGUGGAAUUCUCGGGUGUCAAGG
# B5: ENSMUSG00000028439.166|Fam219a (ssRNA)
# RNA: GGGAGUUCUACAGUCCGACGAUCGCUUCGAUAUCCGCAUGCUAAGGAAAUACAGUGAGCCAAGUGGCUGUAUGAUAUGGUAUGGUAUGGUAUGGUAUGGUAUGGUAUGGUAUGCACAUGUGUGUGCAUGUGUGUGUGCCUGUGUGUGUGCGUGUGCGUGUGUGUAUGUGUGUGCGUGUGUGUGUGUGUGUGUUGUACCCGAGUGUGUGUUGAGCCUAUCUGUCCAGGGAACCAGAUUGGUGUCCGAGAUGAGGAAAUGGCUGUGGCCUGGGAAAUCAGUGAGAGGCCGCUUGGGAAUGAGAAUCUCUUGCGGUCGCACUAGUGUGGAAUUCUCGGGUGUCAAGG
# B6: ENSMUSG00000028439.167|Fam219a (ssRNA)
# RNA: GGGAGUUCUACAGUCCGACGAUCGCUUCGAUAUCCGCAUGCUAUACAGUGAGCCAAGUGGCUGUAUGAUAUGGUAUGGUAUGGUAUGGUAUGGUAUGGUAUGGUAUGCACAUGUGUGUGCAUGUGUGUGUGCCUGUGUGUGUGCGUGUGCGUGUGUGUAUGUGUGUGCGUGUGUGUGUGUGUGUGUUGUACCCGAGUGUGUGUUGAGCCUAUCUGUCCAGGGAACCAGAUUGGUGUCCGAGAUGAGGAAAUGGCUGUGGCCUGGGAAAUCAGUGAGAGGCCGCUUGGGAAUGAGAAUGCAGUGCUCUUGCGGUCGCACUAGUGUGGAAUUCUCGGGUGUCAAGG
# B7: ENSMUSG00000028439.164|Fam219a (ssRNA)
# RNA: GGGAGUUCUACAGUCCGACGAUCGCUUCGAUAUCCGCAUGCUAAGAGCAAGCUUAAGGAAAUACAGUGAGCCAAGUGGCUGUAUGAUAUGGUAUGGUAUGGUAUGGUAUGGUAUGGUAUGGUAUGCACAUGUGUGUGCAUGUGUGUGUGCCUGUGUGUGUGCGUGUGCGUGUGUGUAUGUGUGUGCGUGUGUGUGUGUGUGUGUUGUACCCGAGUGUGUGUUGAGCCUAUCUGUCCAGGGAACCAGAUUGGUGUCCGAGAUGAGGAAAUGGCUGUGGCCUGGGAAAUCAGUGAGAGGCCGCUUCUCUUGCGGUCGCACUAGUGUGGAAUUCUCGGGUGUCAAGG
# Target: TDP-43 (Homo sapiens, UniProt Q13148 1-414)
# Assay: RNA Bind-n-Seq with designed 260-mer pool; 25 mM Tris-HCl, 150 mM KCl, 3 mM MgCl2, BSA (printed 500 mg/mL), 20 units/mL SUPERase IN; pH not stated; 500 nM RNA pool, 1 h, 4 C; TDP-43 5, 50, 500 nM; high values mean tight binding
# Settings: protein: recombinant; tags: SBP (GST cleaved off with PreScission; pGEX-GST-SBP)
# How it was run: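 An in vitro-transcribed pool of 260-nt 3′ UTR oligos (500 nM) was incubated for 1 h at 4 °C with recombinant SBP-tagged TDP-43 at 5, 50 or 500 nM held on streptavidin beads. The buffer contained 25 mM Tris-HCl, 150 mM KCl, 3 mM MgCl2, BSA and SUPERase IN. Biotin-eluted bound RNA was sequenced, and binding, R, is each oligo's normalized read abundance in the bound sample over that in input.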
# Chain of TDP-43 (Q13148 whole entry): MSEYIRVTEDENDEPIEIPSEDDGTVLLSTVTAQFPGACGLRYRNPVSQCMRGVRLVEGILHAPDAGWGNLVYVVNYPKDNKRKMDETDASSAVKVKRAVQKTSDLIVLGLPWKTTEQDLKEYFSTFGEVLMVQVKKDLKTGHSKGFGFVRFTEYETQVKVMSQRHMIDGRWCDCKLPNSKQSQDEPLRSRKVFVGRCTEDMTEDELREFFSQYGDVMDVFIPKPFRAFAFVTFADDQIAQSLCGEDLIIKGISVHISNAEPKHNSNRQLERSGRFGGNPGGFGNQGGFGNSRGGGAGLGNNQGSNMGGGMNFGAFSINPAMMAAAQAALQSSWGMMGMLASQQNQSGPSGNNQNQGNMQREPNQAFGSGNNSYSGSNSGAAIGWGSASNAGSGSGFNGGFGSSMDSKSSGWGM
row,Binder,binding signal
1,B1,0.181 R (bound/input frequency ratio)
2,B2,0.344 R (bound/input frequency ratio)
3,B3,0.453 R (bound/input frequency ratio)
4,B4,6.33 R (bound/input frequency ratio)
5,B5,6.86 R (bound/input frequency ratio)
6,B6,6.28 R (bound/input frequency ratio)
7,B7,8.42 R (bound/input frequency ratio)
